MPTP block: mitochondrial permeability transition pore inhibitors, primary screen, biochemical, isolated mouse mitochondria, absorbance; AID 602449, 2012; Ca2+ swelling absorbance, 30 min; inhibition, % at 10 µM; actives 1.4% (n = 360,000);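 active means inhibition of 50% or more, scaled per plate between neutral and stimulator controls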;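 further: 0% = DMSO wells given calcium and 100% = 1 mM EGTA wells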
TIM10 inh: growth inhibitors of isogenic TIM10 control yeast, primary screen, counter-screen for tim10-1 yeast inhibitor project, luminescence, uHTS | S. cerevisiae TIM10 strain growth, BacTiter-Glo luminescence, 24 h | inhibition, % at 10 µM | actives 1.4% (n = 330,000) | AID 463195, 2010;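 active means inhibition of 40% or more at the single tested concentration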;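 further: wild-type TIM10 isogenic control strain grown at permissive 25 °C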
tim10-1 inh: growth inhibitors of tim10-1 mutant yeast, primary screen, luminescence, uHTS. S. cerevisiae tim10-1 ts strain growth, BacTiter-Glo, 24 h. inhibition, % at 20 µM. actives 2.2% (n = 330,000). AID 463190, 2010;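 active means inhibition of at least 40%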;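 further: mutant grown at 25 °C; 0% = DMSO wells with yeast and 100% = wells holding no yeast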
tim23-1 inh: growth inhibitors of tim23-1 mutant yeast, primary screen, luminescence, uHTS; actives 1.3% (n = 330,000); AID 463212, 2010; S. cerevisiae tim23-1 growth, BacTiter-Glo luminescence, 24 h; inhibition, % at 20 µM;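 active means growth inhibition of the mutant yeast at or above 50%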;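 further: temperature-sensitive mutant grown at 25 °C; plate controls were DMSO-treated mutant yeast for no effect and medium wells lacking yeast for full effect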
Mdm2-MdmX inh: inhibitors of human Mdm2-MdmX association, primary screen, cell-based, luminescence, split luciferase, SaOS-2, uHTS. Protein Mdm4 (Homo sapiens) + E3 ubiquitin-protein ligase Mdm2 (Homo sapiens), …. SaOS-2 split-luciferase Mdm2/MdmX complementation. inhibition, % at 8 µM. actives 3% (n = 330,000);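 active means inhibition of at least 50% at 8 µM in the primary screen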
Target sequence (O15151 whole entry, looked up): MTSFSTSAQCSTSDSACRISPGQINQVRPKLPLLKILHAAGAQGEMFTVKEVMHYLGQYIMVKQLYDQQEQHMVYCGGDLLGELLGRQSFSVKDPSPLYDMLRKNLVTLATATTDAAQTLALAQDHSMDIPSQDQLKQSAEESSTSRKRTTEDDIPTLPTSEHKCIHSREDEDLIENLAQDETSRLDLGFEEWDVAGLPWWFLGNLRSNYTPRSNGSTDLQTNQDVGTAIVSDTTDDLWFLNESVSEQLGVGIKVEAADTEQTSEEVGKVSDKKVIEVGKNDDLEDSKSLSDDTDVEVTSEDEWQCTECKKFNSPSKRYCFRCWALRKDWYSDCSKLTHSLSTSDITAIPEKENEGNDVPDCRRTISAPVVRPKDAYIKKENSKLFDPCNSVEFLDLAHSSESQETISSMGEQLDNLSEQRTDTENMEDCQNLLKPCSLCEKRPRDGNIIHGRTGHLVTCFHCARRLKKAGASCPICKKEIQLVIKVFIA
Target sequence (Q00987 whole entry, looked up): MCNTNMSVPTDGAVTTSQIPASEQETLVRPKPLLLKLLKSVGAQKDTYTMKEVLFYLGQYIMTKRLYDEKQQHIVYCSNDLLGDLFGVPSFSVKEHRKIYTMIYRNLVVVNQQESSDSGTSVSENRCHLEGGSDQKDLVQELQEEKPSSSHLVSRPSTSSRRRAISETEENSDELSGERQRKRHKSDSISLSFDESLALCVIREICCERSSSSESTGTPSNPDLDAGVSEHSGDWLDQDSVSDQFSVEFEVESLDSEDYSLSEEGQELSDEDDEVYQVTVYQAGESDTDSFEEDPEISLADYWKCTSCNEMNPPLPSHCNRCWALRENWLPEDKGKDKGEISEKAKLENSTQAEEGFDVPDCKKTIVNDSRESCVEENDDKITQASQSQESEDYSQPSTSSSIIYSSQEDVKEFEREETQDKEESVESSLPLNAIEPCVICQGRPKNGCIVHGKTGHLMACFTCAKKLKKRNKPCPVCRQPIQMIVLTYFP
Mdm2-MdmX conf: Mdm2-MdmX complex disruptors, retested hits, confirmation, luminescence, single concentration | AID 489028, 2010 | shares compounds with Mdm2-MdmX inh | actives 55% (n = 10,000) | inhibition, % at 8 µM | Mdm2-MdmX binding, luminescent assay; in the data active means inhibition above about 40%
Full FLuc ctr: full-length luciferase signal inhibition, confirmation, counter-screen for Mdm2/MdmX interaction inhibitor project, cell-based, single concentration, SaOS-2 | actives 77% (n = 6,200) | SaOS-2 full-length luciferase counterscreen, luminescence | shares compounds with Mdm2-MdmX inh | inhibition, % at 8 µM;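 active means mean inhibition at 8 µM reaching about 37%, which flags the compound as non-specific, limit read from the data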;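 further: p53-null SaOS-2 cells with luciferase driven by a doxycycline-inducible promoter; compound on cells about two nights before reading with doxycycline added after day one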
Numbers without * were called inactive; . = not tested or not shown. Only some compounds are listed: those with a hit (about 6.3% of all), similar ones and a draw of the others.

SMILES	MPTP block	TIM10 inh	tim10-1 inh	tim23-1 inh	Mdm2-MdmX inh	Mdm2-MdmX conf	Full FLuc ctr
CCOC(=O)[C@]12CCCC=C1N(Cc1cccc3ccccc13)C(=O)[C@H](CC(=O)N1CCCC1)C2	-0.2	.	.	.	.	.	.
CN(C)c1ccc(C=Nc2cnn(C)c2C(N)=O)cc1	0.7	-4.8	11.3	15.4	52.4*	-1.2	.
CCc1nccn1C(=O)c1cnn2c(C(F)F)cc(-c3ccc(C)cc3)nc12	-0.6	20.6	20.3	28.0	60.7*	19.4	.
O=C1NC[C@H](c2ccccc2)OC(=O)[C@@H](Cc2ccc(F)cc2)C/C=C\C[C@H]1CC(=O)N(CCO)Cc1ccccc1	-1.2	-1.4	-2.4	1.8	85.2*	78.7*	50.8*
COC(=O)c1cn(C(=O)/C=C/c2ccc(OC)c(OC)c2)c2ccccc12	1.2	35.1	36.3	17.0	92.3*	66.2*	39.1*
Cc1ccc(-c2nc3ccccc3n2C(C)C(=O)NC(C)(C)C)cc1 (centres undefined)	0.5	.	.	.	.	.	.
CCOC(=O)c1sc(NC(=O)CSc2nc(C)cc(-c3ccccc3)n2)c(C#N)c1C	0.4	10.4	15.8	18.8	12.0	.	.
COc1cc(C2=NOC(C(=O)NCc3ccc(F)cc3)C2)cc(OC)c1OC (centres undefined)	-0.2	4.6	17.8	24.2	60.6*	57.6*	83.1*
O=C1NC[C@H](c2ccccc2)OC(=O)[C@H](Cc2ccc(F)cc2)C/C=C\C[C@H]1CC(=O)N(CCO)Cc1ccccc1	-0.2	-2.2	0.8	-0.3	80.5*	62.9*	46.6*
Nc1c(N(CCC2=CCCCC2)C(=O)COc2ccc(F)cc2)c(=O)[nH]c(=O)n1Cc1ccccc1	0.1	3.7	8.9	-4.0	53.2*	10.6	.
CCCCCc1ccc(OCCC[n+]2ccccc2)c(CCCCC)c1	17.5	3.5	13.4	-133.1	88.6*	75.7*	21.7
c1ccc2cc(CCO[C@H]3CCCCO3)ncc2c1	-0.2	-5.3	-2.7	9.6	1.7	.	.
COc1ccc(NC(=O)C2(C)Cc3c(-c4cccc(C(F)(F)F)c4)ccnc3O2)cc1OC (centres undefined)	-2.3	.	.	.	.	.	.
COc1ccc(/C(C)=N/OC/C(O)=C(\C#N)c2nc3ccccc3[nH]2)cc1	2.2	-32.6	15.5	-31.1	24.1	.	.
COC(=O)[C@H]1C[C@H](OC(=O)NC2CC2)[C@@]2(O)CN(S(=O)(=O)c3ccc(C)cc3)CC2[C@H]1C(=O)OC (some centres undefined)	-0.1	.	.	.	.	.	.
COCCn1c(=S)[nH]c2cc(C(=O)NC3CCCC(C)C3C)ccc2c1=O (centres undefined)	1.1	.	.	.	.	.	.
CC(=O)Nc1cccc(-c2cc(NC(C)=O)c3ncc(-c4ccc(C(C)=O)cc4)n3c2)c1	-0.8	.	.	.	.	.	.
Cc1cnc2ccc(F)cc2c1	-1.0	.	.	.	.	.	.
FC(F)(F)c1nc(-c2cccs2)ncc1-c1nnnn1-c1ccc(Cl)cc1	24.5	-4.3	29.5	15.5	69.4*	35.6	.
COc1ccc(-c2cc(-c3ccccc3)c(C#N)c(S(C)(=O)=O)n2)cc1	-2.0	20.4	6.5	33.3	89.8*	-24.4	.
O=c1c(C(c2nnnn2C2CCCCC2)N2CCCCC2)coc2ccc(Cl)cc12 (centres undefined)	3.8	15.2	12.3	31.8	52.7*	-1.6	.
COc1cc2c(C#N)c(N3CCN(c4ccccc4OC)CC3)nc(N)c2c(N)n1	1.5	32.6	25.3	37.1	74.5*	29.9	.
COc1ccc(CN2CCC(N(CCc3ccccc3)Cc3ccccc3)CC2)c(OC)c1	5.9	2.8	-11.1	-29.3	86.2*	30.7	.
CC(=O)Nc1ccc(NC(=O)CSCc2ccccc2Cl)cc1	1.7	18.6	14.2	13.9	-4.7	.	.
O=C(NCC1CCCO1)c1cccc2c1C(=O)c1ccc(N3CCC(Cc4ccccc4)CC3)cc1S2(=O)=O (centres undefined)	-0.7	-4.2	18.4	41.7	53.7*	18.6	.
SMILES	MPTP block	TIM10 inh	tim10-1 inh	tim23-1 inh	Mdm2-MdmX inh	Mdm2-MdmX conf	Full FLuc ctr
O=C(C(=O)N1CCC(Cc2ccccc2)CC1)c1ccccc1	-1.0	.	.	.	.	.	.
CCCN(C)C[C@@H]1Oc2ncc(Br)cc2C(=O)N([C@@H](C)CO)C[C@H]1C	-0.7	.	.	.	.	.	.
Cc1cc(NC(=O)COc2ccccc2C)ccc1NC(=O)c1ccco1	0.2	8.2	-32.9	17.9	4.8	.	.
O=C(Nc1ccc2oc(=O)ccc2c1)c1ccc(-c2cccc([N+](=O)[O-])c2)o1	4.1	7.1	2.3	-16.1	40.7	.	.
Cc1oc(-c2ccc(Cl)cc2)nc1CN1CCC(C(=O)NCCCN2CCCC(C)C2)CC1 (centres undefined)	0.8	-2.8	-16.6	-24.2	100.4*	96.3*	21.2
CCOc1ccc2nc(N/C(N)=N/C(=S)Nc3ccc(OC)cc3)nc(C)c2c1	-2.2	20.2	14.3	19.7	27.5	.	.
Cc1c(C(=O)Nc2ccc(S(=O)(=O)N(C)C3CCN(C)CC3)cc2)oc2ccccc12	-0.5	6.7	15.7	7.1	91.7*	34.5	.
CCN(CC)C1Oc2cc3c(cc2C(c2cc(OC)c(O)c(OC)c2)C1C)OCO3 (centres undefined)	0.9	.	.	.	.	.	.
CCn1c(=O)cc(SCC(=O)Nc2ccc(OC)c(OC)c2)c2ccccc21	22.8	11.2	9.9	-4.3	51.9*	42.8*	58.0*
CC(C)(C)OC(=O)NCCCCCNC(=O)c1nc[nH]c1C(=O)NCc1ccc(CNC(=O)OC(C)(C)C)cc1	2.7	-2.5	1.4	13.2	53.9*	21.6	.
Cc1ccsc1CNc1ncnc2ccc(-c3c(C)noc3C)cc12	3.8	2.3	8.3	29.0	94.1*	69.0*	52.0*
CCCc1cc(=O)oc2cc(C)cc(OCC(=O)NCc3cccnc3)c12	-0.2	2.4	10.7	2.5	32.9	.	.
O=C(OCc1nnc(-c2ccc(Cl)cc2)o1)c1ccncc1	0.8	-1.0	9.5	23.1	-8.9	.	.
O=C1NC[C@H](CCCCN2CCN(Cc3ccccc3)C(=O)C2=O)N(CCc2ccccc2)C1=O	-0.8	.	.	.	.	.	.
CCCS(=O)(=O)c1cnc(C2COc3ccccc3O2)nc1N (centres undefined)	-0.5	8.3	20.0	18.4	81.5*	84.9*	47.6*
Cc1ccc(N2CC(C(=O)Nc3cc(S(=O)(=O)N4CCCCC4)ccc3C)CC2=O)cc1 (centres undefined)	-1.2	.	.	.	.	.	.
O=C(C[C@@H]1C/C=C/CC[C@H](Cc2ccc(F)cc2)C(=O)OC[C@@H](Cc2ccccc2)NC1=O)N[C@H](CO)Cc1ccccc1	0.1	0.0	3.4	3.4	96.1*	92.8*	29.8
c1ccc(CNc2c3ccccc3nc3ccccc23)cc1	1.3	28.9	-44.1	1.3	69.5*	29.9	60.8*

High-throughput results (PubChem BioAssay)
